An excerpt weighted towards active compounds, which were near 19% of everything screened.
HT1080-NT tox: kills 2HG-producing HT-1080-NT fibrosarcoma cells; HT-1080-NT fibrosarcoma viability, CellTiter-Glo ATP luminescence, 48 h; Potency, µM (doses to about 46.1 µM), actives largely listed as cytotoxic; 360,000 compounds, 1.6% hits;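 further: NT is the 2HG producing partner of a matched IDH1 knockdown line; nearly all actives have a fitted effect of over 55% in size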
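Compounds were tested in concentration-response format on HT-1080-NT cells for 48 hours at 37 degrees C. Cell viability came from CellTiter-Glo luminescence; curves were classified by r2, response magnitude and activity.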
DT40 TDP1 no CPT: qHTS for Inhibitors of human tyrosyl-DNA phosphodiesterase 1 (TDP1): qHTS in cells in absence of CPT | 420,000 compounds, 15% hits | Potency, µM (series often up to 46.2 µM), actives largely listed as inhibitors | DT40 Tdp1-/- hTDP1 cells, no CPT, ATP luminescence, 48 h | AID 686978, 2013; further: nearly all actives have a fitted effect of over 55% in size
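Readout: luminescence from CellTiter-Glo after 30 min in the dark at RT. Cells: DT40 Tdp1-/- with stable hTDP1, 400/well. Exposure: compounds alone, ≥48 hr, 37 °C.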
IL1B secr inh: inhibitors of inflammasome signaling (IL-1 beta secretion); activity change, % at 57.5 µM; 360,000 compounds, 4.7% hits; THP-1 LPS/ATP IL-1B secretion, AlphaLISA, 16 h; stronger effect = lower value; in the data active means activity change below about -50%; inconclusive means mostly about -30% to -49%
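THP-1 cells pretreated 1 hr with compounds (up to 57.5 uM final), then stimulated with LPS (250 ng/mL final) plus ATP (1.25 mM final); secreted IL-1B measured by AlphaLISA after 16 hr, decreased signal indicating inhibition.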
HT1080 IDH1KD tx: kills HT-1080 cells with IDH1 knockdown | Potency, µM (series often up to 46.1 µM), usual class: cytotoxic | AID 686971 | HT-1080 IDH1 knockdown viability, ATP luminescence, 48 h | 360,000 compounds, 2% hits
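In this qHTS, HT-1080 cells depleted of IDH1 are exposed for 48 h at 37 °C to compound titrations. Toxicity is scored from CellTiter-Glo luminescence, with DMSO as full viability and medium alone as none.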
ELG1 repair inh: ELG1-dependent DNA repair inhibition; Potency, µM (doses to about 46.1 µM), hits mostly inhibitors; HEK293T ELG1-luciferase reporter, luminescence, 16 h; DNA damage induced by 5-fluorouridine; 330,000 compounds, 2.3% hits; further: nearly all actives have a fitted effect of over 55% in size
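Reporter activity after DNA damage by 5-fluorouridine is monitored. Compound-treated cells incubate 16 hr at 37 °C, then ONE-Glo is added for 30 min before luminescence reading.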
DT40 TDP1 CPT: DT40-hTDP1 cell growth loss with CPT | chicken DT40 Tdp1-/-;hTDP1 cells + 20 nM CPT, ATP luminescence, 48 h | Potency, µM (top dose mostly 46.2 µM), usual class: inhibitors | 420,000 compounds, 12% hits; further: nearly all actives have a fitted effect of over 55% in size
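Cell growth measured by CellTiter-Glo luminescence after a minimum 48 h, 37 C compound exposure with 20 nM CPT in Tdp1-knockout DT40 cells stably expressing hTDP1, seeded 400/well; qHTS titration format.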
Hits are given with their value; n = inactive; u = inconclusive; x = no result shown; [ ] = dose if it differs, or a comment. Unless noted, the call rests on the fitted dose curve; in most records, active means well fitted curve in the direction sought with a large enough effect; inconclusive means small, poorly fitted or top-dose-only effect, or another doubt; inactive means no such curve, though single readings can be large; an effect the other way counts as inactive or inconclusive.

SMILES | HT1080-NT tox | DT40 TDP1 no CPT | IL1B secr inh | HT1080 IDH1KD tx | ELG1 repair inh | DT40 TDP1 CPT
CN(/N=C\c1ccc(O)c(O)c1)c1nc(-c2ccccc2)cc(-c2ccccc2)n1 | u | 1.5µM | -61 | u | 13µM | 0.82µM
CCCC(=O)NCCc1nc2ccccc2n1CCC | n | n | n | n | n | n
CC1(C)CC(=O)C(CS(=O)(=O)c2ccccc2)=C(Cl)C1 | n | 2.91µM | n | n | n | 5.17µM
Cc1cccc(OCC(=O)Nc2ccc(S(=O)(=O)Nc3onc(C)c3C)cc2)c1C | n | u | n | n | n | n
CC1CC(=Cc2ccc([N+](=O)[O-])cc2)C(=O)O1 (centres undefined) | n | n | n | n | x | n
O=C(CCN1CCC2CCC(C2)C1)c1ccc(F)cc1 (centres undefined) | n | 2.91µM | n | n | x | 3.26µM
CCN1CCS/C1=C\C=C\C1=[N+](CC)CCS1 | 4.6µM | 0.21µM | n | 5.2µM | 0.58µM | 0.73µM
CC(=O)c1cc2ccccc2c2ccccc12 | x | n | x | x | x | n
O=C(Nc1ccc(Cl)c(Cl)c1)Nc1nnc(-c2ccncc2)s1 | u | 3.7µM | n | u | u | 3.3µM
CC(C)(C)n1nnnc1C(c1cc2ccccc2o1)N1CCCCC1 (centres undefined) | n | u | n | n | x | u
CCOc1ccccc1C(=O)Nc1nnc(Cc2ccc(OC)c(OC)c2)s1 | n | u | n | n | n | n
COc1ccccc1N1CCN(S(=O)(=O)c2ccc(-n3cnnn3)cc2)CC1 | n | u | n | n | n | u
COc1ccc(Nc2nc(-c3c(C)nc4ncccn34)cs2)cc1 | 0.013µM | 0.0073µM | -61 | 0.0073µM | n | 0.0092µM
Cc1ccc(S(=O)(=O)N2CCOCC2)cc1NC(=O)CSc1ccc(Cl)cc1 | n | u | n | n | n | u
CCOC(=O)C1(Cc2ccccc2C(F)(F)F)CCN(C2CCN(C(C)C)CC2)CC1 | u | 23µM | n | 15µM | n | 23µM
COc1cc(S(=O)(=O)N(C)C2CCCCC2)c(C)cc1C | n | n | n | n | n | n
O=S(=O)(c1ccc(F)cc1)c1nc(-c2ccc(F)cc2)oc1NCCN1CCOCC1 | n | n | u | n | n | n
CC(=O)Nc1ccc(S(C)(=O)=O)c(C)c1 | n | n | n | n | n | n
CCN(CC)S(=O)(=O)c1ccc(N/N=C/c2cc(OC)ccc2O)nc1 | 8.2µM | 6.5µM | n | 4.6µM | n | 5.8µM
COc1ccc(C(c2nnnn2CC2CCCO2)N2CCN(c3ccccc3)CC2)cc1 (centres undefined) | n | n | n | n | n | n
O=C(COC(=O)Cc1ccc(Br)cc1)NCc1ccccc1 | n | n | n | n | x | n
COc1ccc2c(c1)O[C@@H](c1cccc(C(F)(F)F)c1)[C@H](OC(=O)N[C@H]1CCCc3ccccc31)C2=O | x | x | x | x | n | x
O=C(NCc1nnc2c(C(F)(F)F)cc(Cl)cn12)c1ccco1 | n | n | n | n | u | n
COc1ccc(-c2ccc3c(c2)S(=O)(=O)c2cccc(C(=O)NCc4ccccc4Cl)c2C3=O)cc1OC | n | 15µM | n | n | u | 21µM
COc1ccc(CCNS(=O)(=O)c2ccc(N3CCCC3=O)cc2)cc1 | n | 21µM | n | n | x | 21µM
SMILES | HT1080-NT tox | DT40 TDP1 no CPT | IL1B secr inh | HT1080 IDH1KD tx | ELG1 repair inh | DT40 TDP1 CPT
CC(C1SC(=S)NC1=O)C1SC(=S)NC1=O (centres undefined) | n | n | n | n | x | n
Nc1[nH]c(C(=O)c2ccccc2)c(-c2ccccc2Br)c1C(=O)NCc1ccc(-c2ccccc2)cc1 | n | 11.6µM | n | n | x | 23.1µM
CCOc1cc2c(cc1O)C(=NO)CC1C2CCC2(C)C(O)CCC12 (centres undefined) | 0.291µM | 0.0517µM | n | u | x | 0.184µM
O=C(CSc1nc(-c2ccccc2)c(-c2ccccc2)o1)NC1CCS(=O)(=O)C1 (centres undefined) | n | u | u | u | 23µM | n
O=C(Cn1nc(C(=O)O)c2ccccc2c1=O)Nc1cc(C(F)(F)F)ccc1-n1cncn1 | n[9.24 µM] | n | n | n | n | n
COC(=O)C1=C(C)N(Cc2cccnc2)C(=O)/C1=C\c1sccc1C | n | n | -53.4 | n | 20.6µM | n
COc1ccc(OC)c(NS(=O)(=O)c2ccc(N3CCCC3=O)cc2)c1 | 0.52µM | 0.37µM | n | 0.52µM | u | 0.52µM
Cc1ccc(NC(=O)c2cnccn2)cc1S(=O)(=O)N(C)C | n | n | n | n | n | n
Oc1c(C(c2ccccc2)N2CCc3ccccc3C2)sc2ncnn12 (centres undefined) | n | u | n | n | n | u
COc1ccc(COc2cc(-c3cccc(OC)c3)nc3ccc(NC(C)=O)cc23)cc1 | n | n | n | n | u | n
CCCCC1Cc2[nH][nH]c(=O)c2C(c2ccc(F)cc2)O1 (centres undefined) | u | u | n | 26µM | x | u
COc1ccc(/C=C/c2ccc(=O)n(Cc3ccccc3)n2)cc1 | n | u | -155.8 | u | u | u
Cc1nc(N[C@@H](Cc2ccccc2)C(=O)O)c2oc3ccccc3c2n1 | n | n | n | n | n | n
CCCCNc1ccc2c(c1)C1CC2CCN1C(=O)OCc1ccccc1 (centres undefined) | n | u | n | n | x | u
COc1ccc2c(c1)CCc1cn[nH]c1-2 | n | 23µM | n | n | n | u
CCN(CC)c1ccc(/C=N/NC(=S)NCc2ccccc2)cc1 | n | 16µM | n | n | n | u
O=C(NCCc1csc(-c2cccc(F)c2)n1)C(=O)Nc1cc(F)ccc1F | x | n | x | x | x | n
O=c1cc(CSc2n[nH]c(-c3ccccc3)n2)[nH]c2ccccc12 | x | 25.9µM | x | x | x | 25.9µM
COc1ccc(N2CCN(C(=O)c3ccc(CNS(=O)(=O)c4cccc(OC)c4)cc3)CC2)cc1 | n | 23µM | -84 | u | n | 9.2µM
O=C(Nc1cccc2ccccc12)c1ccccc1NS(=O)(=O)c1cccc2cccnc12 | n | n | n | n | n | n
CC(C)CNS(=O)(=O)c1ccc(CCC(=O)N2CCN(c3ccccc3)CC2)cc1 | n | u | n | n | u | u
CCC(C)S(=O)(=O)c1oc(-c2ccc(F)cc2)nc1S(=O)(=O)c1ccc(F)cc1 (centres undefined) | x | 1µM | x | x | x | 0.58µM
S=C(NNC(=S)Nc1ccc(Cl)cc1)NNc1ccccc1 | n | 16µM | n | n | x | 15µM

From PubChem
